The text below walks through data of PubChem BioAssay.

A number with no mark means an inactive call. No rule for the calls is given here.

For the experiment, the target named is Pantothenate synthetase (Mycobacterium tuberculosis (strain ATCC 25618 / H37Rv)) (UniProt P9WIL5). In words: Coupled enzyme confirmation of inhibitors against recombinant Mtb PanC (AID 375).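 Also: 0% = full reaction with vehicle and 100% = no enzyme background.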 As to conditions: coupled enzyme assay; at 10 µM, stronger effect = higher value.
Pantothenate synthetase (Mycobacterium tuberculosis (strain ATCC 25618 / H37Rv)), sequence (P9WIL5 whole entry, looked up): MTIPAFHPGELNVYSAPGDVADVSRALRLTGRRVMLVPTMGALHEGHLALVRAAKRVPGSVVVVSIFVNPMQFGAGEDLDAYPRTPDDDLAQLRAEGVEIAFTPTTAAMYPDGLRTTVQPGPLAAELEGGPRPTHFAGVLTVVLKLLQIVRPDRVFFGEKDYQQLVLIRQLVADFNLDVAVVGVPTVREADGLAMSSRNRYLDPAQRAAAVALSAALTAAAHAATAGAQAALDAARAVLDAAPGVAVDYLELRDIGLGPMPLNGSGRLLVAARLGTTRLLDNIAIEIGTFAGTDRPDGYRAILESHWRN
Regarding `O=C(COC(=O)c1ccco1)NCc1cccs1`, the inhibition – broadly, the relative decrease from the control value, in per cent – is 0%. On to `COc1ccc(Oc2c(C)oc3cc(OC(=O)N4CCOCC4)ccc3c2=O)cc1`, for which the inhibition was 3%. The same measure for `Cc1c(C(=O)N2CCOCC2)oc2ccc(S(=O)(=O)N3CCCC3)cc12`: 0%; for `CCC(Oc1ccc2ccccc2c1)C(=O)O` (stereo unspecified): 0%. Regarding `Cc1cc(NC(=O)CSc2nnc(COc3cccc(C)c3C)n2Cc2ccco2)no1`, the inhibition was 0%. The same measure for `CC(C)n1nnnc1SCC(=O)Nc1ccccc1N1CCOCC1`: 1%. In the case of `Nn1c(SCC(=O)Nc2ccc3c(c2)OCO3)nnc1C1CC1`, the inhibition is 4%. The same measure for `Cc1ccc(-n2ncc3c(N4CCN(c5ccccc5)CC4)ncnc32)c(C)c1`: 0%. For `CCn1c(SCC(=O)N2CCOCC2)nc2c(c1=O)SC(C)C2` (stereo unspecified) the value was 0%.

For the compound `COCCn1c(-c2ccc(OC)c(OC)c2)nc2ccccc21`, the inhibition is 0%. On to `CCCN1CCN(C(=O)Cn2cccc2C(=O)c2ccccc2)CC1`, for which the inhibition is 0%. For `COCCCNC(=O)CC(NS(=O)(=O)c1ccc(Cl)cc1)c1ccco1` (stereo unspecified) the value was 0%. The same measure for `Cc1ccc(Nc2nc(CSc3nnc(-c4cccs4)o3)cs2)cc1`: 0%. The same measure for `O=C(Cn1nnc(-c2cccc(C(F)(F)F)c2)n1)NC(=O)NCc1ccco1`: 0%. Regarding `CCCC(=O)O[C@]1(C(=O)COC(C)=O)CC[C@H]2[C@@H]3C[C@H](F)C4=CC(=O)C=C[C@]4(C)[C@@]3(F)[C@@H](O)C[C@@]21C`, the inhibition is 0%. On to `Cc1cccc(Cn2c(=O)n(Cc3ccco3)c(=O)c3ccccc32)c1`, for which the inhibition is 0%.
